“And” between values parts separate entries of the source, which are not always exact repeats. Equal values may be shown once. Out of some 330,000 compounds screened, about 1,900 (0.58%) were called active. About 4% were inconclusive and are not listed. A selection follows. Entries with a potency or affinity are not part of this list. Unmarked numbers belong to inactive results. No stated cut-off is given here; in the data, inconclusive means inhibition above about 70% without an active follow-up result; inactive means below that.
Assay: M. tuberculosis growth inhibition, HTS (AID 449762);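 further: bacterial growth assessed after seven days of incubation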
Details: M. tuberculosis H37Rv growth inhibition, 7H9 media; at 25 µM; active compounds read high

| SMILES | inhibition |
| --- | --- |
| CCOC(=O)N1CCN(S(=O)(=O)c2ccc(C(=O)Nc3nc4c(s3)CC(C)CC4)cc2)CC1 (configuration not stated) | 16.7% |
| C#CCn1cnc2c(oc3ccccc32)c1=O | 2.24% |
| COc1ccc(Br)cc1-c1nc(CCl)cs1 | 60.4% |
| N#C/C(=C\c1ccccn1)c1ccccn1 | -3.85% |
| Cc1cc(C)n2nc(CC#N)c(C#N)c2n1 | 1.45% |
| CCc1ccc(N2C(=O)CN(Cc3cccs3)C2=S)cc1 | 38.7% |
| COc1ccccc1Nc1nc(N)nc(CN2CCN(Cc3ccccc3)CC2)n1 | 43.2% |
| COc1ccc(OCc2nc(N)nc(Nc3ccccc3OC)n2)cc1 | 2.69% |
| O=C(CNC(=O)c1ccc(Br)o1)NC12CC3CC(CC(C3)C1)C2 | 5.74% |
| COc1ccc(CN2C(=NC(=O)COc3ccccc3)SC3CS(=O)(=O)CC32)cc1 (configuration not stated) | -7.1% |
| Cc1cc(C)n2nc(SCCCC(=O)c3ccc(F)cc3)nc2n1 | -9.89% |
| CN(C)N=Nc1ccc2nc[nH]c2c1 | -2.52% |
| NC(=O)c1[nH]cnc1N | -17.9% and 7.5% |
| O=C1CCCCN1CCC(=O)N1CCCC(N2CCN(c3cccc(Cl)c3)CC2)C1 (configuration not stated) | -10.9% |
| O=C(NNC(=O)C1CC(c2cccs2)=NO1)Nc1ccc(Cl)cc1 (configuration not stated) | -0.49% |
| Cc1cc(=O)[nH]c(SCC(=O)N(CCC#N)c2ccccc2)c1C#N | -2.5% |
| CCCCNC(=S)N1CCn2cccc2C1c1cccnc1 (configuration not stated) | -0.76% |
| C=C1C(=O)[C@@]23[C@H](O)C[C@@H]4C(C)(C)CC[C@H](O)[C@]4(C)[C@@H]2C[C@H](O)[C@@H]1[C@H]3O | 62.1% |
| COc1cc(-c2ccc3c(=O)c4ccccc4sc3c2)cc(OC)c1OC | 8.35% |

| SMILES | inhibition |
| --- | --- |
| Cc1oc2c(cc(NS(=O)(=O)c3ccc4c5c(cccc35)C(=O)N4)c3ccccc32)c1C(=O)OC(C)C | 51% |
| CCOC(=O)c1c(C)oc2ccc(NS(=O)(=O)c3ccc4c5c(cccc35)C(=O)N4)cc12 | 62.7% |
| Nc1nc(SCc2ccccc2)ns1 | 15% |
| Nc1nc(SCc2ccc(Cl)cc2Cl)ns1 | 22.1% |
| CC1(C)CC[C@]2(C(=O)O[C@@H]3OC(CO)[C@@H](O)[C@H](O)[C@H]3O)CC[C@]3(C)C(=CCC4[C@@]5(C)CC[C@H](O[C@@H]6OC(C(=O)O)[C@@H](O)[C@H](O)[C@H]6O)C(C)(C)C5CC[C@]43C)[C@@H]2C1 (some centres not stated) | 1.92% |
| CN(CC(=O)Nc1cccc(F)c1)C(=O)c1ccc(-c2cccc(C(F)(F)F)c2)o1 | 0.48% |
| CCOc1ccccc1N(CC(=O)Nc1cccc2ccccc12)S(C)(=O)=O | -0.92% |
| CC1(C)Cc2c(c(N3CCOCC3)nc3sc4c(NCC5CCCO5)nnnc4c23)CS1 (configuration not stated) | 11.7% |
| CC1(C)Cc2c(c(N3CCOCC3)nc3sc4c(NCCN5CCOCC5)nnnc4c23)CS1 | 36.9% |
| O=S(=O)(NC1=NCCC1)c1cccc(NS(=O)(=O)c2ccc(OC(F)(F)F)cc2)c1 | -9.41% |
| COc1ccccc1N(CC(=O)NCCc1ccccc1)C(=O)CCC(=O)Nc1ccccn1 | -2.52% |
| COc1ccc(NC(=O)N2CCC3(CC2)OCCO3)cc1OC | 1.68% |
| COc1ccc(NC(=O)CSc2nnc(-c3ccccn3)n2N)cc1 | 8.63% |
| COc1ccc(NC(=O)CSc2nnc(-c3ccco3)n2N)cc1Cl | 46.6% |
| CC(C)(C)c1ccc(C(=O)NCC(=O)NNC(=O)c2ccccc2O)cc1 | 8.86% |
| O=C(O)c1ccc(/C=N/NC(=O)c2cc3c(ccc4ccccc43)o2)cc1 | 4.81% |
| O=C(N/N=C/c1ccncc1)c1cc2c(ccc3ccccc32)o1 | 1.21% |
| CC(C)(C)c1ccc(OCC(=O)Nc2ccc(C(=O)Nc3ccccc3C(=O)O)cc2)cc1 | -6.72% |
| Cc1ccc(N=Cc2ccc[nH]2)c(O)c1 | 2.98% |

| SMILES | inhibition |
| --- | --- |
| Fc1ccc(N=Cc2ccc[nH]2)cc1 | 13.1% |
| O=C1NCC(O)=C1C=NCCCO | -4.48% |
| O=C1NCC(O)=C1C=NCCO | 4.69% |
| N#CCCn1cc(C(=O)Nc2cccc(C(=O)O)c2)c(-c2ccc(Cl)cc2)n1 | -2.32% |
| Cc1ccccc1COc1ccc(-c2nnn(CC(=O)O)n2)cc1 | 0.49% |
| CCOc1ccc(NC(=O)CN(C)C(=O)c2c(-c3ccccc3)noc2C)cc1OCC | -10.4% |
| CCc1ccccc1NNC(=O)CCc1ccccc1 | 4.45% |
| Cc1ccc(NC(=O)CCC(=O)NNC(=O)CCc2ccccc2)c(C)c1 | 8.11% |
| CCOC(=O)CSc1nnc(CSc2nc3sc4c(c3c(=O)[nH]2)CCC4)n1C | -1.21% |
| COCCN1C(=O)C(CC(=O)Nc2ccccc2)SC1=Nc1ccc(OC)cc1 (configuration not stated) | 6.34% |
| Cc1ccc(NC(=O)c2cc(-c3ccccc3)nn2-c2ccccc2)c(Br)c1 | 62.5% |
| Cc1ccc(NC(=O)c2cc(-c3ccccc3)nn2-c2ccccc2)cc1 | 0.76% |
| Cc1ccnc(NC(=O)COC(=O)C2COc3ccccc3O2)n1 (configuration not stated) | -4.37% |
| CCOc1ccc(S(=O)(=O)N2CCCCC2)cc1NS(=O)(=O)c1cccs1 | -3.42% |
| COc1cc([C@@H]2c3cc4c(cc3[C@H](O)[C@H]3COC(=O)[C@H]23)OCO4)cc(OC)c1OC | -2.97% |
| COc1cc([C@@H]2c3cc4c(cc3[C@@H](OC)[C@H]3COC(=O)[C@H]23)OCO4)cc(OC)c1O | -15.3% |
| Cc1ccc(NC(=O)c2ccc3ccccc3n2)nc1 | 5.21% |
| CCc1ccc(NC(=O)C(C)OC(=O)c2ccc(NS(=O)(=O)c3ccc(C)c([N+](=O)[O-])c3)cc2)cc1 (configuration not stated) | -6.87% |
| COc1ccc(CCNC(=O)C2CC(c3cccc([N+](=O)[O-])c3)=NO2)cc1 (configuration not stated) | 2.77% |
